In PubChem BioAssay (NCI) one finds growth inhibition data, which are given here for five compounds.

The nature of assay [1]: NCI Yeast Anticancer Drug Screen. Data for the rad50 strain (AID 155).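 Also: 0% = growth of vehicle-only cultures of the same strain.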 Conditions: S. cerevisiae rad50 strain growth inhibition, hits give high values. The method in brief: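 Compounds were tested on a yeast strain with an engineered DNA damage repair alteration; the reported value is growth inhibition normalised to vehicle treatment.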
A short description of assay [2]: NCI Yeast Anticancer Drug Screen. Data for the mec2-1 strain (AID 157). As to conditions: S. cerevisiae mec2-1 strain, hits give high values. The method, boiled down:
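Strain: mec2-1 (DNA repair/cell cycle alteration). Compound exposure, then growth measured; inhibition expressed relative to vehicle.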

Assay [3] can be described thus: NCI Yeast Anticancer Drug Screen. Data for the sgs1 mgt1 strain (AID 161).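 Also: 0% = growth of cultures given vehicle only.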 As to conditions: S. cerevisiae sgs1 mgt1 strain, hits give high values. The method in brief: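 Genetically altered yeast, compound exposure, growth inhibition relative to vehicle.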
A short description of assay [4]: NCI Yeast Anticancer Drug Screen. Data for the cln2 rad14 strain (AID 165).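 Also: 0% = growth equal to vehicle treated cultures.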 As to conditions: S. cerevisiae cln2 rad14 strain, hits give high values. The method in brief:
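Compounds are applied to the cln2 rad14 yeast strain, and growth is then compared with that of vehicle-treated cultures to give inhibition.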

Assay [5] can be described thus: NCI Yeast Anticancer Drug Screen. Data for the bub3 strain (AID 167). Conditions: S. cerevisiae bub3 mutant strain, hits give high values. The method in brief:
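Growth of a checkpoint-deficient yeast mutant is measured after compound exposure. Values represent inhibition relative to vehicle.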

Assay [6] in a line: NCI Yeast Anticancer Drug Screen. Data for the mlh1 rad18 strain (AID 175). As to conditions: S. cerevisiae mlh1 rad18 strain growth inhibition, hits give high values. The method in brief:
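Read-out is yeast growth inhibition, calculated against vehicle-only controls. The compound was applied to a strain engineered with DNA damage repair alterations.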

The mark [7] stands for this setting: at 5.0 µM (retest, dose inferred, filed as 0.5).
Where [8] appears, read: at 50.0 µM (retest, dose inferred, filed as 5.0).

Compounds without any hit were thinned out: in the full panel of roughly 79,000, 15% have a hit. A number with no mark means an inactive call. Calls of active or inactive are those of the source. Rule as the data show it: active = growth inhibition above about 70%; inactive = the rest.

For the compound `C=C1CC2(CC(c3ccccc3C)OC(c3ccccc3C)C2)OC1=O` (stereo not given), the growth inhibition is 54% in assay [1] (setting [7]); 85% (active) in assay [1] (setting [8]); 77.7% (active) in assay [1] (at 50.0 µM); 53% in assay [2] (setting [7]); 94% (active) in assay [2] (setting [8]); 83.7% (active) in assay [2] (at 50.0 µM). In addition, the growth inhibition in assay [3] (setting [7]) is 76% (active); in assay [3] (setting [8]), 83% (active); in assay [3] (at 50.0 µM), 84.1% (active); in assay [4] (setting [7]), 83% (active); in assay [4] (setting [8]), 91% (active); in assay [4] (at 50.0 µM) it was 84% (active). In addition, the growth inhibition in assay [5] (setting [7]) is 74% (active); in assay [5] (setting [8]) it was 87% (active); in assay [5] (at 50.0 µM) it was 78.4% (active); in assay [6] (setting [7]), 80% (active); in assay [6] (setting [8]), 90% (active).
In the case of `CCCCCCCCCCNC1CC(OC2CC(O)(C(O)CO)Cc3c(O)c4c(c(O)c32)C(=O)c2c(OC)cccc2C4=O)OC(C)C1O` (stereo not given), the growth inhibition is 96% (active) in assay [1] (setting [7]); 97% (active) in assay [1] (setting [8]); 85.8% (active) in assay [1] (at 50.0 µM); 99% (active) in assay [2] (setting [7]); 98% (active) in assay [2] (setting [8]); 89.7% (active) in assay [2] (at 50.0 µM). Besides, the growth inhibition in assay [3] (setting [7]) was 95% (active); in assay [3] (setting [8]) it was 98% (active); in assay [3] (at 50.0 µM), 90.2% (active); in assay [4] (setting [7]), 80% (active); in assay [4] (setting [8]), 96% (active); in assay [4] (at 50.0 µM), 88.2% (active). The growth inhibition is 49% in assay [5] (setting [7]); 97% (active) in assay [5] (setting [8]); 87.8% (active) in assay [5] (at 50.0 µM); 99% (active) in assay [6] (setting [7]); 96% (active) in assay [6] (setting [8]).
Turning to `COc1cccc2c1C(=O)c1c(O)c3c(c(O)c1C2=O)C[C@@](O)(C(C)=O)C[C@@H]3OC1CC(N(C)C)C(O)C(C)O1` (stereo not given in full), the growth inhibition in assay [1] (setting [7]) was 98% (active); in assay [1] (setting [8]), 98% (active); in assay [1] (at 50.0 µM), 86.5% (active); in assay [2] (setting [7]) it was 98% (active); in assay [2] (setting [8]), 98% (active); in assay [2] (at 50.0 µM) it was 90.3% (active). Further, the growth inhibition is 99% (active) in assay [3] (setting [7]); 99% (active) in assay [3] (setting [8]); 90.8% (active) in assay [3] (at 50.0 µM); 96% (active) in assay [4] (setting [7]); 97% (active) in assay [4] (setting [8]); 90.2% (active) in assay [4] (at 50.0 µM). The growth inhibition is 99% (active) in assay [5] (setting [7]); 99% (active) in assay [5] (setting [8]); 88% (active) in assay [5] (at 50.0 µM); 97% (active) in assay [6] (setting [7]); 97% (active) in assay [6] (setting [8]).
For `Clc1nc(Cl)c(Cl)c(Cl)n1`, the growth inhibition in assay [1] (setting [7]) was 29%; in assay [1] (setting [8]), 98% (active); in assay [1] (at 50.0 µM) it was 64%; in assay [2] (setting [7]), 23%; in assay [2] (setting [8]), 100% (active); in assay [2] (at 50.0 µM), 72.5% (active). Besides, the growth inhibition in assay [3] (setting [7]) was 5%; in assay [3] (setting [8]) it was 98% (active); in assay [3] (at 50.0 µM), 8.65%; in assay [4] (setting [7]), 11%; in assay [4] (setting [8]), 92% (active); in assay [4] (at 50.0 µM), 13.1%. Besides, the growth inhibition is 23% in assay [5] (setting [7]); 99% (active) in assay [5] (setting [8]); 33% in assay [5] (at 50.0 µM); 39% in assay [6] (setting [7]); 98% (active) in assay [6] (setting [8]).
In the case of `Nc1nc(N)c2c(Cl)c(CNc3ccc(Cl)c(Cl)c3)ccc2n1`, the growth inhibition was 82% (active) in assay [1] (setting [7]); 98% (active) in assay [1] (setting [8]); 88.1% (active) in assay [1] (at 50.0 µM); 97% (active) in assay [2] (setting [7]); 98% (active) in assay [2] (setting [8]); 91% (active) in assay [2] (at 50.0 µM). In addition, the growth inhibition in assay [3] (setting [7]) is 81% (active); in assay [3] (setting [8]), 98% (active); in assay [3] (at 50.0 µM) it was 90.8% (active); in assay [4] (setting [7]), 46%; in assay [4] (setting [8]), 98% (active); in assay [4] (at 50.0 µM), 89.9% (active). Also, the growth inhibition in assay [5] (setting [7]) is 74% (active); in assay [5] (setting [8]), 98% (active); in assay [5] (at 50.0 µM), 89.7% (active); in assay [6] (setting [7]), 75% (active); in assay [6] (setting [8]), 98% (active).
